In PubChem BioAssay:
Activity calls are given as the source filed them. Unless noted, no rule for the calls is given here.

Assays:
[1] = test system: Wnt5a (protein binding on small-molecule microarray); experiment: Wnt5a binders on small-molecule microarray, primary screen, biophysical, 635/667 nm fluorescence (AID 1142); details: 635 nm fluorescence, higher = more signal;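 also: fluorescence read at 667 nm with signal to noise per printed feature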
[2] = cell viability in Huh7 cells, primary screen, cytotoxicity control for HCV replication inhibitor project, CellTiter-Glo luminescence, basal, 48 h (AID 1143); details: Huh7 HCV replicon, higher = more signal, called active from +8 up or from −8 down;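 also: Huh7 hepatoma cells carrying a hepatitis C replication reporter with no stimulus; test concentration not given here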
[3] = P. aeruginosa biofilm formation inhibitors, primary screen, PAO1 strain, BacTiter-Glo luminescence, LB-PBS (AID 1144); details: 12 h, higher = more signal
[4] = CREB reporter modulators without forskolin, primary screen, cell-based, PC12, CRE-LacZ reporter, unstimulated (AID 1145); details: no forskolin, luminescence, 4.5 h, higher = more signal, called active from +8 up or from −8 down
[5] = CREB reporter modulators under forskolin, primary screen, cell-based, PC12, CRE-LacZ reporter, forskolin-stimulated (AID 1146); details: luminescence, 4.5 h, higher = more signal, called active from +8 up or from −8 down;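 also: PC12 cells with 6xCRE LacZ reporter stimulated by forskolin 10 µM; beta-galactosidase reporter signal reflecting CREB driven transcription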
[6] = biological target: Streptavidin (Streptomyces avidinii) (UniProt P22629); experiment: streptavidin binders on small-molecule microarray, primary screen, artefact control for SMM compound annotation, biophysical, 635/667 nm fluorescence (AID 1147); details: streptavidin binding, higher = more signal;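 also: signal reflects streptavidin binding to arrayed compounds as a control protein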
Chain of Streptavidin (Streptomyces avidinii) (P22629 whole entry, looked up): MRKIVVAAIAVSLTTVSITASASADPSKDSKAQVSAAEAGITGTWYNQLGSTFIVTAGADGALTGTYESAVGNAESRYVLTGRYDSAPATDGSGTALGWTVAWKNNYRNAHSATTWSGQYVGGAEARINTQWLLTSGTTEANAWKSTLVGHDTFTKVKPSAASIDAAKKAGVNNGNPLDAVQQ

[7] = small-molecule binders of probe aInhba, primary screen, biochemical, small-molecule microarray, 635/667 nm fluorescence (AID 1148); details: higher = more signal;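 also: score merges 667nm spot fluorescence with signal-to-noise for antibody binding to printed compounds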
Torsin-1A (Homo sapiens) [8] = biological target: Torsin-1A (Homo sapiens) (UniProt O14656); experiment: torsin A binders from cell lysate, primary screen, small-molecule microarray, wild-type, 635/667 nm (AID 1149); details: COS7 hTOR1A-WT lysate, 635 nm fluorescence, higher = more signal
Chain of Torsin-1A (Homo sapiens) (O14656 whole entry, looked up): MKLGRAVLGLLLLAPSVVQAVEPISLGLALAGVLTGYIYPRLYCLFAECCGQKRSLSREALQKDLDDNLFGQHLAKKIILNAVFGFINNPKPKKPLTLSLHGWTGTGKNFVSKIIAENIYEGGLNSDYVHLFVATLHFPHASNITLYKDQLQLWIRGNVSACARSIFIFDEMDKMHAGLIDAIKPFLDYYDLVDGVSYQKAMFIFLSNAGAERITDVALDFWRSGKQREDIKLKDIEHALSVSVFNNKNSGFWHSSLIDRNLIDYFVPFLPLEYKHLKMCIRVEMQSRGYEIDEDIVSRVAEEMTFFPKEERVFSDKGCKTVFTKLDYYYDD

Torsin-1A (Homo sapiens) [9] = biological target: Torsin-1A (Homo sapiens) (UniProt O14656); experiment: small-molecule binders of mutant TOR1A in lysate, primary screen, cell lysate, small-molecule microarray, COS7 lysate, 635/667 nm fluorescence (AID 1150); details: COS7 hTOR1A mutant lysate, 635 nm fluorescence, higher = more signal;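 also: score pools 667 nm emission and signal to noise measuring lysate protein binding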
[10] = test system: Sonic hedgehog protein (Shh); experiment: small-molecule binders of Shh protein, primary screen, biochemical, small-molecule microarray, 635/667 nm fluorescence (AID 1151); details: small-molecule microarray binding, 635 nm fluorescence; higher = more signal;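 also: Shh protein binding to compounds spotted on small-molecule microarray slides; score combines spot fluorescence intensity with signal-to-noise across triplicate slides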
[11] = E. coli DRC41 culture turbidity changes, primary screen, E. coli filamentation inducer project, strain DRC41, OD650, 48 h (AID 1152);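 also: E. coli MC1000 strain DRC41 lacking acrAB efflux pump and sulA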; details: E. coli DRC41 (acrAB sulA), higher = more signal, called active from +8 up or from −8 down
[12] = small-molecule binders of probe aLefty1, primary screen, biochemical, small-molecule microarray, 635/667 nm fluorescence (AID 1153); details: higher = more signal;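 also: score merges spot fluorescence with signal-to-noise ratio from the scanned slide images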
[13] = PSAC antagonists in infected red cells, primary screen, cell-based, P. falciparum Indochina, OD700, 1 h (AID 1154); details: P. falciparum Indochina infected RBC osmotic lysis, higher = more signal, called active from +8 up or from −8 down
[14] = PSAC antagonists in infected red cells, primary screen, cell-based, P. falciparum Indochina, OD700, 2 h (AID 1155);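 also: lysis reports solute entry through the parasite surface anion channel PSAC; channel blockers reduce lysis of infected cells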; details: P. falciparum Indochina infected erythrocytes, osmotic lysis OD700; higher = more signal, called active from +8 up or from −8 down
[15] = osmotic lysis modulators in infected erythrocytes, primary screen, PSAC antagonist project, cell-based, P. falciparum Indochina, OD700, 3 h (AID 1156); details: higher = more signal, called active from +8 up or from −8 down
[16] = PSAC antagonists in infected red cells, primary screen, cell-based, P. falciparum Indochina, OD700, 18 h (AID 1157); details: P. falciparum Indochina infected erythrocytes, osmotic lysis OD700, 18 h; higher = more signal, called active from +8 up or from −8 down
[17] = modulators of S6 phosphorylation in cells, primary screen, cell-based, A549, cytoblot, luminescence, serum-stimulated (AID 1158); details: A549 phospho-S6 cytoblot, 5 h, higher = more signal;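 also: serum-stimulated A549 lung adenocarcinoma cells; signal is phosphorylated S6 detected by cytoblot immunostaining with HRP secondary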
[18] = biological target: NADPH oxidase 2 (Homo sapiens) (UniProt P04839); experiment: NOX2-dependent H2O2 signal modulators, primary screen, NOX inhibitor project, cell-based, HEK293-NOX2, PMA-stimulated, Amplex Red fluorescence (AID 1159); details: 45 min, higher = more signal, called active from +8 up or from −8 down; also: test concentration not given here
Chain of NADPH oxidase 2 (Homo sapiens) (P04839 whole entry, looked up): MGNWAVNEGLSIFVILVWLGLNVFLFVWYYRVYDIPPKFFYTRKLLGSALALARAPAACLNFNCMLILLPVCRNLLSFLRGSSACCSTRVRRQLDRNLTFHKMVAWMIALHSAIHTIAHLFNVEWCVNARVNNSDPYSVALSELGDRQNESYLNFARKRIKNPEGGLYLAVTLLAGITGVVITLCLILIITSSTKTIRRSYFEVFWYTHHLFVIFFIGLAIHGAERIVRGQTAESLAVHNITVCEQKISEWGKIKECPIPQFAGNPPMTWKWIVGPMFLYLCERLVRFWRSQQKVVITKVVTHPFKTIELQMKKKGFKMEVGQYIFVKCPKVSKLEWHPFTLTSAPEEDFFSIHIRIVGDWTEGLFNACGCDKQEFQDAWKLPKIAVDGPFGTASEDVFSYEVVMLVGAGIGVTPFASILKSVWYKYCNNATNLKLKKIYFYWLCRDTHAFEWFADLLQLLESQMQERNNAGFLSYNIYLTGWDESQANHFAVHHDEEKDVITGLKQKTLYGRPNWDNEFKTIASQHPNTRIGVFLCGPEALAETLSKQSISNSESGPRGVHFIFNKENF

[19] = biological target: NADPH oxidase 4 (Homo sapiens) (UniProt Q9NPH5); experiment: NOX4-dependent H2O2 signal modulators, primary screen, NOX inhibitor project, cell-based, HEK293-NOX4, tetracycline-induced, Amplex Red fluorescence (AID 1160); details: 45 min, higher = more signal, called active from +8 up or from −8 down
Chain of NADPH oxidase 4 (Homo sapiens) (Q9NPH5 whole entry, looked up): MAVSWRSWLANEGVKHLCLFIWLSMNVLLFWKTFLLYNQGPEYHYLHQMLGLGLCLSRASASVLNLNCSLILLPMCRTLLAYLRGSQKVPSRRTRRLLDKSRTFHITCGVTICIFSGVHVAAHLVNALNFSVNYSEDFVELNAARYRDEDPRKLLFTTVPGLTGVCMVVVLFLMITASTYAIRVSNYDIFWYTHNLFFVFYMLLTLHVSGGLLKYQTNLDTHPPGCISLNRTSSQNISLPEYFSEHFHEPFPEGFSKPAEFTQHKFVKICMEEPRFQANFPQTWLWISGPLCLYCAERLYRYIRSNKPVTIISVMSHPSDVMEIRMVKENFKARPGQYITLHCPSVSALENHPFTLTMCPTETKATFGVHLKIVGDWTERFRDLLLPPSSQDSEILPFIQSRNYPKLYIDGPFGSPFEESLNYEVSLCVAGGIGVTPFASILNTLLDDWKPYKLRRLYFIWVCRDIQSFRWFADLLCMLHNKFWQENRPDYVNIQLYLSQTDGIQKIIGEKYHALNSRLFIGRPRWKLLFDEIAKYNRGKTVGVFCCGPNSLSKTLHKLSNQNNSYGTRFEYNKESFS

[20] = biological target: NADPH oxidase 5 (Homo sapiens) (UniProt Q96PH1); experiment: NOX5-dependent H2O2 signal modulators, primary screen, NOX inhibitor project, cell-based, HEK293-NOX5, Amplex Red fluorescence (AID 1161); details: HEK293-NOX5, ionomycin, 45 min, higher = more signal
Chain of NADPH oxidase 5 (Homo sapiens) (Q96PH1 whole entry, looked up): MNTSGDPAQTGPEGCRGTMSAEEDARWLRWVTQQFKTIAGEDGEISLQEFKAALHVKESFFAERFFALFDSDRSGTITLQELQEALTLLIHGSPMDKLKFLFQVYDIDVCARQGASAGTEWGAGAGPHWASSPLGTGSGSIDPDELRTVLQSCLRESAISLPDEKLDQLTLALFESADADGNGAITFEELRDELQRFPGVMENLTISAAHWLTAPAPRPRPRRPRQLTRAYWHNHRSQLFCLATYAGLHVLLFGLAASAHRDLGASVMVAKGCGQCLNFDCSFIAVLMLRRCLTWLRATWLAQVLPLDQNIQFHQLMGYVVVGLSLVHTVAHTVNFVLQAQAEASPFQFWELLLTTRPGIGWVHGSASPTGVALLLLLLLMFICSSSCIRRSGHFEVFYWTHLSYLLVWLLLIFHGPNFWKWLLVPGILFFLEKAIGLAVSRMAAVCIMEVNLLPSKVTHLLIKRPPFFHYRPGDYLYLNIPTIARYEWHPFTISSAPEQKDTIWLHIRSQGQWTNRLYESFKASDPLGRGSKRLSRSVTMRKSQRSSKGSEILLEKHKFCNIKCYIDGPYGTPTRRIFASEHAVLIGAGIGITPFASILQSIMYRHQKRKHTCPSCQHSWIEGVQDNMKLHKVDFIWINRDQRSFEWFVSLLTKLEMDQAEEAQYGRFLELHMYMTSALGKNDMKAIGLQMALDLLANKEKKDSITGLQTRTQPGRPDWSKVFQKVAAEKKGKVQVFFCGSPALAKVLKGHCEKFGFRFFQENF

| Structure (SMILES) | composite z-score [1] | z-score [2] | z-score [3] | z-score [4] | z-score [5] | composite z-score [6] | composite z-score [7] | composite z-score (Torsin-1A (Homo sapiens) [8]) | composite z-score (Torsin-1A (Homo sapiens) [9]) | composite z-score [10] | z-score [11] | composite z-score [12] | z-score [13] | z-score [14] | z-score [15] | z-score [16] | z-score [17] | z-score [18] | z-score [19] | z-score [20] |
| --- | --- | --- | --- | --- | --- | --- | --- | --- | --- | --- | --- | --- | --- | --- | --- | --- | --- | --- | --- | --- |
| CCN(CC)c1ccc(N2CC=CC34O[C@@H]5/C=C\CCCOC(=O)C5[C@H]3C(=O)N(CCCCCCO)[C@@H]4C2=O)cc1 (stereo not given in full) | -0.517 | -0.0416 (inactive) | 0.194 (inactive) | 0.475 (inactive) | 0.458 (inactive) | -0.41 | -0.0762 | -1.7 | -1.59 | 0.216 | 1.75 (inactive) | 0.135 | 1.78 (inactive) | -0.475 (inactive) | 0.625 (inactive) | -0.354 (inactive) | 1.66 | 0.274 (inactive) | 0.275 (inactive) | 1.36 |
| N#Cc1ccc(NN2C(C(O)c3ccccc3)C=CC3C(=O)N(c4ccccc4)C(=O)C32)cc1 (stereo not given) | 0.213 | 0.574 (inactive) | -0.121 (inactive) | -1.11 (inactive) | 1.06 (inactive) | 0.475 | 0.11 | 0.408 | -0.0163 | -0.67 | -1.28 (inactive) | 0.0077 | 9.06 (active) | 0.611 (inactive) | 1.65 (inactive) | 0.58 (inactive) | -0.823 | -2.08 (inactive) | -5.5 (inactive) | -3.44 |
| CC[C@@H]1[C@@H]2C3C(=O)N(CC)C(=O)C3CC(=O)[C@@H]2[C@H](c2ccc(C)cc2)N1S(=O)(=O)c1ccc(C)cc1 (stereo not given in full) | 0.513 | -3.1 (inactive) | -1.88 (inactive) | -0.424 (inactive) | -0.42 (inactive) | 0.492 | -0.0523 | -0.087 | 0.645 | 1.18 | 1.29 (inactive) | -0.149 | 1.39 (inactive) | 0.0985 (inactive) | -0.511 (inactive) | -1.35 (inactive) | 1.04 | 1.04 (inactive) | 0.451 (inactive) | 2.06 |
| O=C1O[C@H](c2ccccc2)[C@H](c2ccccc2)N2[C@H]1[C@@H](C(=O)N1CCN(c3ncccn3)CC1)[C@]1(C(=O)Nc3ccc(C#CCCO)cc31)[C@H]2c1ccccc1OCCO | 0.163 | -1.55 (inactive) | 0.525 (inactive) | 0.765 (inactive) | -0.484 (inactive) | 0.376 | 0.0714 | 0.506 | 0.686 | 0.371 | 0.313 (inactive) | -0.012 | 2.7 (inactive) | 1.55 (inactive) | 0.561 (inactive) | 0.657 (inactive) | -0.673 | 1.45 (inactive) | 0.492 (inactive) | 0.333 |
| O=C1O[C@H](c2ccccc2)[C@H](c2ccccc2)N2[C@H]1[C@@H](C(=O)N1CCN(c3ncccn3)CC1)[C@]1(C(=O)Nc3ccc(C#CCCO)cc31)[C@H]2c1ccc(OCCO)cc1 | 1.02 | 0.505 (inactive) | -0.339 (inactive) | -0.471 (inactive) | 0.344 (inactive) | 1.19 | 0.221 | 0.949 | 0.938 | 1.39 | -0.0115 (inactive) | 0.473 | 4.32 (inactive) | 1.18 (inactive) | 0.588 (inactive) | 0.585 (inactive) | 0.034 | 1.11 (inactive) | 0.57 (inactive) | 0.951 |
| C=CCC(OC(C)=O)[C@@H]1[C@@H](N(Cc2ccc(-c3ccccc3)cc2)C(=O)c2cccc3ccccc23)c2cc(OCCCO)ccc2N1C(=O)c1ccc2ccccc2n1 (stereo not given in full) | 0.0553 | -1.48 (inactive) | 0.321 (inactive) | 1.76 (inactive) | -0.505 (inactive) | 0.306 | 0.237 | 0.258 | 0.0374 | 0.0754 | 0.214 (inactive) | 0.123 | 1.01 (inactive) | 0.569 (inactive) | -0.745 (inactive) | 0.357 (inactive) | 0.332 | 0.772 (inactive) | -0.294 (inactive) | -3.7 |
| COCCOC(=O)N1C(=O)[C@@]2(c3cc(C#CCCO)ccc31)[C@H](C(=O)N1CCc3cc(OC)c(OC)cc3C1)[C@H]1C(=O)O[C@H](c3ccccc3)[C@H](c3ccccc3)N1[C@@H]2c1ccc(OCCO)cc1 | 0.667 | -2.99 (inactive) | -1.11 (inactive) | 0.362 (inactive) | -1.27 (inactive) | 0.675 | 0.077 | 0.284 | 0.89 | 2.13 | 1.42 (inactive) | 0.113 | 4.67 (inactive) | 1.02 (inactive) | 0.138 (inactive) | -0.0492 (inactive) | 1.26 | 1.35 (inactive) | 1.07 (inactive) | 1.44 |
| [N-]=[N+]=NCc1ccccc1[C@H]1OC(c2ccc(OCCCO)cc2)=N[C@@]1(Cc1ccccc1N=[N+]=[N-])C(=O)N1CCCCC1 | 0.163 | -3.39 (inactive) | -0.567 (inactive) | 0.236 (inactive) | -1.04 (inactive) | 1.31 | 0.277 | 0.84 | 0.89 | 0.419 | 0.369 (inactive) | 0.72 | 27.7 (active) | 21.4 (active) | 2.7 (inactive) | 4.56 (inactive) | -0.0152 | -2.52 (inactive) | 0.328 (inactive) | -0.575 |
| COCCOC(=O)N1C(=O)[C@@]2(c3cc(C#CCCO)ccc31)[C@H](C(=O)NC[C@H](O)c1ccccc1)[C@H]1C(=O)O[C@H](c3ccccc3)[C@H](c3ccccc3)N1[C@@H]2c1ccccc1OCCO | 0.524 | -1.34 (inactive) | 1.59 (inactive) | -0.0607 (inactive) | 0.172 (inactive) | 0.562 | 0.413 | 1.19 | 0.597 | 1.35 | -0.0118 (inactive) | 0.213 | 2.52 (inactive) | 0.963 (inactive) | -0.654 (inactive) | 0.705 (inactive) | -0.18 | 1.54 (inactive) | 0.992 (inactive) | 1.17 |
| C#CCNS(=O)(=O)N(C)C | -0.006 | 0.251 (inactive) | -0.441 (inactive) | -0.882 (inactive) | 0.526 (inactive) | 0.0573 | -0.222 | 0.073 | 0.0442 | 0.666 | 1.14 (inactive) | -0.103 | 0.132 (inactive) | 0.262 (inactive) | -0.395 (inactive) | 0.0625 (inactive) | 0.32 | -0.533 (inactive) | 0.183 (inactive) | 0.112 |
